Test results reported in PubChem BioAssay AID1159580 (chemical genetic matrix, 2015).
Where “and” joins values, the source holds several entries; their conditions need not be identical. Equal entries are not always repeated. Among all 5,500 compounds or so, about 2,000 (36%) were called active. About 18% were inconclusive and are not listed. Rule as the data show it: active = normalized growth mostly below about 0.91 (no sharp cut-off); inconclusive = no clear call, values can overlap the other calls; inactive = mostly above about 0.92. This is one part of the list.

Test: chemical genetic growth profiling, strain panel (AID 1159580);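 also: tested at 20 µM; growth read once vehicle control cultures reached saturation at 30 °C; 1 = growth at the plate median or of vehicle wells; lower values mean less growth of the strain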
Conditions: S. cerevisiae deletion strains, growth OD

Measured: normalized growth

C#CC1(O)CCC2C3CCC4=CC(=O)CCC4(C)C3CCC21C (stereo unspecified)
active: locus YDR137W, strain rgp1, active compounds read low 1.19 [resistant]
inactive: locus YAL021C, strain ccr4, active compounds read low 0.973 | locus YAL026C, strain drs2, active compounds read low 0.982 | locus YAL030W, strain snc1, active compounds read low 0.995 | locus YBL061C, strain skt5, active compounds read low 0.96 | locus YBR009C, strain hhf1, active compounds read low 0.979 | locus YBR021W, strain FUR4, active compounds read low 0.985 | locus YBR023C, strain chs3, active compounds read low 0.981 | locus YBR171W, strain sec66, active compounds read low 0.981 | locus YBR229C, strain ROT2, active compounds read low 0.985 | locus YBR231C, strain swc5, active compounds read low 0.977 | locus YBR279W, strain paf1, active compounds read low 0.985 | locus YCL011C, strain gbp2, active compounds read low 0.994 | locus YCL016C, strain dcc1, active compounds read low 0.968 | locus YCL029C, strain bik1, active compounds read low 0.984 | locus YCL069W, strain vba3, active compounds read low 1 | locus YCR088W, strain abp1, active compounds read low 0.992 | locus YDL005C, strain med2, active compounds read low 0.976 | locus YDL035C, strain GPR1, active compounds read low 0.981 | locus YDL040C, strain nat1, active compounds read low 0.97 | locus YDL074C, strain BRE1, active compounds read low 1.01 | locus YDL101C, strain DUN1, active compounds read low 0.979 | locus YDL185W, strain tfp1, active compounds read low 0.981 | locus YDL192W, strain arf1, active compounds read low 0.98 | locus YDR001C, strain nth1, active compounds read low 0.977 | locus YDR069C, strain doa4, active compounds read low 0.933 | locus YDR101C, strain arx1, active compounds read low 1.02 | locus YDR159W, strain sac3, active compounds read low 0.937 | locus YDR162C, strain NBP2, active compounds read low 0.971 | locus YDR195W, strain ref2 0.975 | locus YDR297W, strain sur2, active compounds read low 0.98 | locus YDR318W, strain mcm21, active compounds read low 0.97 | locus YDR334W, strain swr1, active compounds read low 0.954 | locus YDR335W, strain msn5, active compounds read low 0.981 | locus YDR388W, active compounds read low 0.976 | locus YDR392W, strain spt3, active compounds read low 0.918 | locus YDR502C, strain sam2, active compounds read low 0.985 | locus YEL003W, strain gim4, active compounds read low 0.976 | locus YEL037C, strain rad23, active compounds read low 0.969 | locus YEL061C, strain CIN8 (second series), active compounds read low 0.965 | locus YEL061C, strain CIN8, active compounds read low 0.996 | locus YER015W, strain faa2, active compounds read low 0.992 | locus YER016W, strain bim1, active compounds read low 0.996 | locus YER110C, active compounds read low 0.968 | locus YER111C, strain swi4, active compounds read low 0.99 | locus YER155C, strain BEM2 (second series), active compounds read low 1.02 | locus YER155C, strain BEM2, active compounds read low 0.982 | locus YER167W, strain BCK2, active compounds read low 0.994 | locus YFR010W, strain ubp6, active compounds read low 0.995 | locus YGL078C, strain dbp3, active compounds read low 0.95 | locus YGL086W, strain mad1, active compounds read low 1.01 | locus YGL167C, strain pmr1, active compounds read low 0.976 | locus YGL173C, strain kem1, active compounds read low 0.986 | locus YGL227W, strain vid30, active compounds read low 0.983 | locus YGL240W, strain doc1, active compounds read low 0.987 | locus YGL248W, strain PDE1, active compounds read low 0.99 | locus YGL253W, strain hxk2, active compounds read low 0.978 | locus YGR135W, strain pre9, active compounds read low 0.947 | locus YGR252W, strain gcn5, active compounds read low 0.956 | locus YHR013C, strain ard1, active compounds read low 0.994 | locus YHR027C, strain rpn1, active compounds read low 0.948 | locus YHR030C, strain SLT2, active compounds read low 0.998 and 1 | locus YHR079C, strain IRE1 (second series), active compounds read low 0.983 | locus YHR079C, strain IRE1, active compounds read low 1 | locus YHR094C, strain hxt1, active compounds read low 0.968 | locus YHR129C, strain ARP1, active compounds read low 0.999 | locus YHR142W, strain chs7, active compounds read low 0.98 | locus YHR200W, strain rpn10, active compounds read low 0.986 | locus YIL066C, strain RNR3, active compounds read low 0.989 | locus YIL073C, strain SPO22, active compounds read low 0.933 | locus YIL125W, strain kgd1, active compounds read low 0.978 | locus YIR030C, strain dcg1, active compounds read low 0.984 | locus YJL092W, strain hpr5, active compounds read low 0.977 | locus YJL095W, strain BCK1 (second series), active compounds read low 0.981 | locus YJL095W, strain BCK1, active compounds read low 0.981 and 1.01 | locus YJL115W, strain asf1, active compounds read low 0.954 | locus YJL129C, strain trk1, active compounds read low 0.97 | locus YJL134W, strain LCB3, active compounds read low 0.983 | locus YJL154C, strain vps35, active compounds read low 0.972 | locus YJL164C, strain tpk1, active compounds read low 0.978 | locus YJL166W, strain qcr8, active compounds read low 0.983 | locus YJL168C, strain set2, active compounds read low 0.977 | locus YJL187C, strain SWE1 (second series), active compounds read low 1.01 | locus YJR043C, strain POL32, active compounds read low 1.03 | locus YJR066W, strain TOR1, active compounds read low 0.957 | locus YJR075W, strain HOC1, active compounds read low 1
